USP10 block = human USP10 deubiquitinase inhibition | Q14694 | purified USP10, Ub-rhodamine fluorescence, 60 min | inhibition, % at 20 µM | actives 1.1% (n = 47,000)
USP7 inh = blocks human USP7 ubiquitin-rhodamine cleavage; purified USP7, Ub-rhodamine cleavage fluorescence; inhibition, % at 20 µM; actives 0.3% (n = 47,000); AID 1645854
Target sequence (Q93009 whole entry, looked up): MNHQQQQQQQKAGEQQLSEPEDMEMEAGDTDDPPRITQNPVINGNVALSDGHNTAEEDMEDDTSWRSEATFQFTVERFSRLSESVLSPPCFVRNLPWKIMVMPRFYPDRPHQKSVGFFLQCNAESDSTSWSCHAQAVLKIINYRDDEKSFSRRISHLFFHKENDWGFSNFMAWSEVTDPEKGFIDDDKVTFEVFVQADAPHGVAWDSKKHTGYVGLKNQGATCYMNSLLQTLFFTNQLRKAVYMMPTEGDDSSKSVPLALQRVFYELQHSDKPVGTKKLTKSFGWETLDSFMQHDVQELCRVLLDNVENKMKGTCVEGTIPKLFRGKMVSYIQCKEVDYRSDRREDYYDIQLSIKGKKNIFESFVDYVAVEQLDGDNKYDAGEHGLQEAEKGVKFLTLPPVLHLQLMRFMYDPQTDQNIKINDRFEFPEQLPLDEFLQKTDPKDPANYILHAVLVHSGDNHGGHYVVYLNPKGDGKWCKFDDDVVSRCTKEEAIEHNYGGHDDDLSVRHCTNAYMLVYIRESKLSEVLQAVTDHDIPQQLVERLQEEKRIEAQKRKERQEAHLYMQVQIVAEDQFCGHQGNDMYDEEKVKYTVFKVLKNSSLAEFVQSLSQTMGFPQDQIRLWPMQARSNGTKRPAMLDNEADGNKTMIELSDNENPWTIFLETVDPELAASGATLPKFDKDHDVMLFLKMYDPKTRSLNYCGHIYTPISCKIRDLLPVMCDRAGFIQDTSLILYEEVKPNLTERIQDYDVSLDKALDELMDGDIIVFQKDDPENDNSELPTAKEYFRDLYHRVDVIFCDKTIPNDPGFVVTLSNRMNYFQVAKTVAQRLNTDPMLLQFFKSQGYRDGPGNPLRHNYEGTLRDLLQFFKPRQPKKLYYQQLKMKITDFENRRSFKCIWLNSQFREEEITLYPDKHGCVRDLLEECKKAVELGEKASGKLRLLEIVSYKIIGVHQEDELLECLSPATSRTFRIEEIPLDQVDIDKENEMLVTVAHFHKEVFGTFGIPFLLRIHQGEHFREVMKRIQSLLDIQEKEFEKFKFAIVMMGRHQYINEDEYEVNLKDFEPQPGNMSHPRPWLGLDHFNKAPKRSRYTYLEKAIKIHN
UCHL1 block = inhibitors of human UCHL1 deubiquitinase; P09936; purified UCHL1, Ub-rhodamine cleavage fluorescence; inhibition, % at 20 µM; actives 0.2% (n = 47,000)
USP8 block = human USP8 deubiquitinase inhibition; P40818; purified USP8, Ub-rhodamine cleavage fluorescence, 30 min; inhibition, % at 20 µM; actives 4.2% (n = 47,000); AID 1645853
OTUD3 inh = blocks human OTUD3 ubiquitin-rhodamine cleavage; AID 1645858; purified OTUD3, Ub-rhodamine fluorescence, 2 h; actives 0.7% (n = 47,000); inhibition, % at 25 µM
USP28 inh = inhibitors of human USP28 deubiquitinase | inhibition, % at 25 µM | Q96RU2 | purified USP28, Ub-rhodamine cleavage fluorescence, 30 min | actives 3% (n = 47,000)
Hits are given with their value; 0 = inactive; - = no result given. Only some compounds are listed: those with a hit (about 6.8% of all), similar ones and a draw of the others. No stated cut-off is given here; in the data, active means inhibition above about 30%; inactive means the rest.

SMILES	USP10 block	USP7 inh	UCHL1 block	USP8 block	OTUD3 inh	USP28 inh
COc1cc(/C=C/C(=O)OCC(=O)Nc2ccc([N+](=O)[O-])cc2OC)ccc1O	51	34	0	55	47	84
Cn1nc(Cl)c(Cl)c1Oc1ccc(S(=O)(=O)Nc2ccc(Oc3ccc(C(F)(F)F)cn3)c(Cl)c2)cc1	69	0	0	0	0	0
Cn1c(=O)c(=O)n(C)c2cc(S(=O)(=O)CCC(=O)NCCc3ccc(Cl)cc3)ccc21	0	0	0	0	0	0
Cc1cccc(NC(=O)Cc2nnc(-c3ccc4ncccc4c3)o2)c1	0	0	0	0	0	0
Cc1ccc(C(=O)NC(C)C(=O)N2CCN(c3ccccn3)CC2)cc1 (centres undefined)	0	0	0	0	0	0
Cc1cccc(CS(=O)(=O)N2CCC(C(=O)N3CCCCC3)CC2)c1	0	0	0	0	0	0
O=C(NC1CCN(Cc2ccccc2)CC1)c1[nH]nc2c1COc1ccccc1-2	0	0	0	0	0	67
Nc1cc(C2CCN(C(=O)CCCc3ccccc3)CC2)no1	0	0	0	0	0	-
Cc1ccccc1OCCC(=O)NC(c1ccccc1)c1ccccc1	0	0	0	0	0	0
Cc1cccc(OCCn2c(NC(=O)c3ccc(Cl)cc3)nc3ccccc32)c1	0	0	0	66	0	0
Fc1ccc(CNc2nn3c(-c4cccnc4)cnc3s2)cc1	0	0	0	0	0	0
Cc1ccc(-c2c3c(=O)n(C)c(=O)n(C)c3cn2-c2ccc3c(c2)OCCO3)cc1	0	0	0	63	0	0
Cc1nc2ccccn2c(=O)c1NC(=O)Cc1ccc(Cl)cc1	0	0	0	0	0	0
Cc1cc(C)n(-c2nc3ccccc3nc2NCCc2ccc(Cl)cc2)n1	0	-	0	0	0	0
C[C@]1(O)CC2(CCNCC2)OC[C@@H]1n1cnc2c(N)ncnc21	0	0	0	0	0	0
CC1CCN(C(=O)Cn2cc(SCC(=O)Nc3ccc4c(c3)OCCO4)c3ccccc32)CC1	0	0	0	0	0	37.6
CC(Oc1ccccc1Cl)C(=O)Nc1ccc2nsnc2c1 (centres undefined)	0	0	0	36	0	0
CN(C)c1ccc(CNc2nn3c(-c4cccnc4)cnc3s2)cc1	0	0	0	0	40.2	66.8
CCc1cnc(N2CC[C@H]3[C@H]2CCN3S(=O)(=O)C2CC2)nc1	0	0	0	0	0	0
CCc1ccc(S(=O)(=O)Nc2ccc3[nH]ncc3c2)cc1	0	0	0	35	0	0
Cc1ccc(Nc2nc(N)nc(CN3CCCC3c3nc4ccccc4s3)n2)cc1 (centres undefined)	0	0	0	0	0	0
O=C(Oc1coc(CSc2ncccn2)cc1=O)c1ccccc1Cl	0	0	0	0	0	0
Cc1cc2c3c([nH]c2cc1S(=O)(=O)Nc1c(C)cccc1C)CCCC3=O	0	0	0	0	0	0
CCN(Cc1ccccc1)S(=O)(=O)c1ccc(C(=O)Nc2ccc3c(c2)OCCO3)cc1	0	0	0	0	0	60
COc1cccc(-c2noc(NCCc3ccc(SC)cc3)n2)c1	0	0	0	0	0	32
SMILES	USP10 block	USP7 inh	UCHL1 block	USP8 block	OTUD3 inh	USP28 inh
COc1cc(C#N)c(NC(=NCc2ccc(F)cc2)SC)cc1OC	0	0	0	0	0	35
Fc1cc(F)c2[nH]cc(-c3nnnn3-c3ccc4ccccc4c3)c2c1	31	0	0	55	0	45
O=C(Nc1ccc2c(c1)OCCO2)C1CCN(C(=O)c2ccccc2)CC1	0	0	0	0	0	76
Cc1cc(-c2cnc(N3CCCC3)nc2C2CCN(Cc3ccccn3)CC2)on1	0	0	0	0	0	0
COc1ccc(N2CCN(C3=NC(CC(=O)Nc4ccccc4)C(=O)N3)CC2)cc1 (centres undefined)	0	0	0	36.4	0	0
Cc1cn2nnc(C(=O)Nc3ccc(Cl)c(Cl)c3)c2c(=O)[nH]1	0	0	0	97	0	0
N#Cc1cccc(NC(=O)c2[nH]nc3c2COc2ccccc2-3)c1	41	0	0	72	0	0
O=C1CC(C(=O)Nc2ccccc2)N=C(N2CCN(c3ccccc3F)CC2)N1 (centres undefined)	0	0	0	0	0	0
COc1ccccc1-c1ccc(SCC(=O)Nc2ccc3c(c2)OCCO3)nn1	0	0	0	0	0	80
O=C(Cn1cc(C(=O)c2ccccc2)c(=O)c2cc(F)ccc21)Nc1ccc2c(c1)OCCO2	0	0	0	0	0	0
COc1ccc(-c2nc(-c3cc4cc(OC)ccc4[nH]c3=O)no2)cc1	0	0	0	35	0	0
Cc1c(S(=O)(=O)N2CCCC2)cc(C(=O)N2CCc3ccccc3C2)n1C	0	0	0	0	0	0
CNC(=O)c1c2n(c3ncccc13)CCN(C(=O)c1ccc(C(F)(F)F)nc1)C2	0	0	0	0	0	0
CCc1ccc(NC(=O)CSc2nc3nccnc3c(=O)n2Cc2ccc(F)cc2)cc1	0	0	0	44.1	0	0
N#Cc1ccc(NC(=O)Nc2cccn(Cc3c(F)cccc3Cl)c2=O)cc1	0	0	0	89	0	41
CN1C[C@H]2CCN(C(=O)c3cnccn3)CC[C@H]2S1(=O)=O	0	0	0	0	0	0
CC1CS(=O)(=O)N(c2ccc(C(=O)Nc3ccc4c(c3)OCCO4)cc2)C1=O (centres undefined)	0	0	0	0	0	79
O=C(O)CCNC(=O)C1CCC(Cn2cnc3ccccc3c2=O)CC1 (centres undefined)	0	0	0	0	0	0
CC(C)=CCc1c(O)cc2c(c1C)OC(=O)c1c(C)c(Cl)c(O)c(CO)c1O2	48	0	0	0	0	49
O=C(Nc1ccc(-c2cn3ccccc3n2)cc1)C1C=C2C=C(Br)C=CC2OC1=O (centres undefined)	0	0	0	0	43	52
COc1ccc(-c2nn(-c3ccccc3)c3[nH]c(=O)c(CNCc4cccs4)cc23)cc1OC	0	0	0	78.2	0	0
Cc1cccc(NC(=O)c2ccc3c(c2)N(S(C)(=O)=O)CC3)c1	0	0	0	0	0	0
COc1ccc(-n2c(=O)c3ccc(C(=O)NCCc4ccccc4)cc3n(CC(=O)NCc3ccco3)c2=O)cc1	44	0	0	0	0	0
O=C(CNS(=O)(=O)c1ccc(F)cc1)N1CCCC(c2nnc3ccccn23)C1 (centres undefined)	0	0	0	57.0	0	51.3
O=C(NCc1ccccc1)c1ccc2c(c1)NC(=O)C1CCC(=O)N21 (centres undefined)	0	0	0	0	0	0
Cc1ccc(NC(=O)Cn2cc(-c3nc(C4CC4)no3)ccc2=O)cc1C	0	0	0	0	0	0
Cc1cc(C)n(-c2nnc(NCc3ccc(Cl)cc3)nn2)n1	0	0	0	45	0	0

Screens (PubChem BioAssay)
